In PubChem BioAssay (NCATS):
Where “and” joins values, the source holds several entries; their conditions need not be identical. Equal entries are not always repeated. Records with an inconclusive call do not appear. Calls of active or inactive are those of the source. The call rests on the fitted dose curve; in most records, active means well fitted cell-killing curve with a large enough effect; inconclusive means small, poorly fitted or top-dose-only effect, or effect the other way; inactive means no such curve, though single readings can be large or run the other way.

Assay: Viability qHTS for spleen associated tyrosine kinase inhibitor (SYKi) naive MV4-11 cells (AID 1963823); further: nearly all actives have a fitted effect of over 40% in size
Settings: MV4-11 AML viability, CellTiter-Glo luminescence, 72 h; series mostly up to 45 µM; viability (% of control): at the top concentration
Outline: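 Cells: MV4-11, SYK inhibitor naive, 500 per well. Treatment: library compounds, 72 hr, 37 C, 5% CO2. Read-out: CellTiter-Glo luminescence after 10 min RT.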
Potency means the concentration at half of the fitted maximal effect.

SMILES	Potency	viability (% of control)
CSc1ccc(C(=O)/C=C/c2cc(C)c(OC(C)(C)C(=O)O)c(C)c2)cc1	3.03 µM (active)	
c1ccc(-c2ccc(CNc3nc(-c4ccccn4)nnc3-c3ccccc3)cc2)cc1	0.92 µM (active)	
CC1=NN(c2ccc(C(=O)O)cc2)C(=O)/C1=C/c1ccc(-c2cc(C)c(C)cc2[N+](=O)[O-])o1	16.6 µM (active)	
NC(=O)c1nc(F)c[nH]c1=O	inactive	
CN1[C@@H]2CCC[C@H]1CC(NC(=O)c1nn(C)c3ccccc13)C2 (stereo not given in full)		108% (inactive)
COc1cc2nccc(Oc3ccc(NC(=O)c4cn(C(C)C)c(=O)n(-c5ccc(F)cc5)c4=O)cc3F)c2cc1OC	0.186 µM (active)	
O=C1NCC2(CCN(CCc3ccccc3)CC2)O1		94.4% (inactive)
CCCCCN(CCCOC)C(=O)C(CCC(=O)O)NC(=O)c1ccc(Cl)c(Cl)c1 (stereo not given)		55.2% (inactive)
COc1cc(C(=O)NC2CCCNC2)cc(OC)c1OC (stereo not given)		89.8% (inactive)
C[C@@H](O)[C@@H]1NC(=O)[C@H](CCCCN)NC(=O)[C@@H](Cc2c[nH]c3ccccc23)NC(=O)[C@H](Cc2ccccc2)NC(=O)[C@@H](NC(=O)[C@H](N)Cc2ccccc2)CSSC[C@@H](C(=O)N[C@H](CO)[C@@H](C)O)NC1=O		84.6% [at 17.3 µM] (inactive)
C[C@@]1(c2ncncc2F)NC(=O)c2cc(-c3cn[nH]c3)ccc21	16.6 µM (active)	
CCCCN1C[C@H](O)[C@@H](O)[C@H](O)[C@H]1CO		55.1% (inactive)
CCN(CC)CCNC(C(=O)OCCC(C)C)c1ccccc1 (stereo not given)		78.7% (inactive)
CC/C=C(\C(=O)N[C@@H]1C(=O)N2C(C(=O)OCOC(=O)C(C)(C)C)=C(COC(N)=O)CS[C@H]12)c1csc(N)n1		71.5% (inactive)
Cc1ccc([N+](=O)[O-])cc1S(=O)(=O)N(C)/N=C/c1cnc2ccc(Br)cn12	16.4 nM (active) and 26.3 nM (active)	
C[C@@H](O)[C@@H](C)Oc1nc(Nc2ccc(S(=N)(=O)C3CC3)cc2)ncc1C(F)(F)F (stereo not given in full)	3.32 µM (active)	
CCCN1CCCC[C@H]1C(=O)Nc1c(C)cccc1C		74.8% (inactive)
C[C@]12C=CC(=O)C=C1CC[C@@H]1[C@@H]2[C@@H](O)C[C@@]2(C)[C@H]1CC[C@]2(O)C(=O)CO		92.2% (inactive)
CCCCOC(=O)NS(=O)(=O)c1sc(CC(C)C)cc1-c1ccc(Cn2ccnc2)cc1	14.8 µM (active)	
CCOC(=O)C1=C(C)NC(C)=C(C(=O)OCC)C1c1ccccc1/C=C/C(=O)OC(C)(C)C	9.44 µM (active)	
Nc1c(NC/C=C\COc2cc(CN3CCCCC3)ccn2)c(=O)c1=O		95.2% [at 17.3 µM] (inactive)
CC(=O)N[C@@H](CC(C)C)C(=O)O		93.5% (inactive)
Nc1ccc(S(=O)(=O)Nc2cnc3ccccc3n2)cc1		61.7% (inactive)
Cc1c(O)cccc1C(=O)NC(CSc1ccccc1)C(O)CN1CC2CCCCC2CC1C(=O)NC(C)(C)C (stereo not given)	16.6 µM (active)	
COc1cc(N2CCC(N)CC2)ccc1Nc1ncc(Cl)c(-c2c[nH]c3ccccc23)n1	0.0166 µM (active)	
